Calls of active or inactive are those of the source.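 The calls were made as follows: active = visually confirmed hit in the image check and inhibition above 20%; inconclusive = visually confirmed hit but inhibition not above 20%; inactive = no visual hit in the image check.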

A short description of one assay: endothelial E-selectin expression blockers – imaging, HUVEC, immunofluorescence, MLSMR starter and 10KST1 sets, primary screen (AID 487).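 As to inhibition: signal is fraction of cell area covered by stained E-selectin grains.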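 As to nuclei count: 100% = median nuclei count of all wells on the same plate.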 Conditions: HUVEC TNFalpha-induced E-selectin immunofluorescence imaging, at 2 µM; inhibition: stronger effect = higher value; nuclei count: measured here: cell number, toxicity.
Turning to `CCOC(=O)C(Oc1ccc(=O)[nH]n1)C(C)=O` (configuration not stated), the nuclei count stood at 105% and the inhibition – broadly, the change of the read-out against control, counted positive when it falls – is -70.7% (inactive).
In the same order, the values of `CC1=NS(=O)(=O)c2cc(Cl)ccc2N1` are 105% and -68% (inactive).
As to `CCCCOc1ccccc1P(=O)(O)CP(=O)(c1ccccc1)c1ccccc1`, the inhibition was -205% (inactive) and the nuclei count turned out to be 192%.
With `COc1cccc(C(=O)NCC(=O)n2nc(C)cc2C)c1`, the inhibition is -70.4% (inactive) and the nuclei count worked out at 88.5%.

The next assay can be described thus: Primary imaging screen for DUSP6 inhibitors that restore phospho-Erk in transfected HeLa cells, chemical complementation (AID 609). The note with it: HeLa MKP-3 transfected, phospho-Erk imaging KS statistic; measured here: cell density z-score; at 10 µM; cells stimulated with TPA for 15 min.
Regarding `O=C(NCC1CCCCN1)c1cc(OCC(F)(F)F)ccc1OCC(F)(F)F` (configuration not stated), the z-score was determined as 0.584.
Same read-out and setting: in the case of `CN1CC(=O)Nc2ccc(F)cc2C1=O` it was -0.408; in that of `CN1CCN(C2=Nc3cc(Cl)ccc3Nc3ccccc32)CC1`, -0.235; in that of `COc1cc(C)nc(Oc2ccc(=O)[nH]n2)n1`, -0.3.
With `CCN(CC)CCNC(=O)c1ccc(N)cc1`, the z-score was found to be 1.09.
As to `COc1cc2nc(N3CCN(C(=O)C4CCCO4)CC3)nc(N)c2cc1OC` (configuration not stated), the z-score is 1.01.
Still for that read-out and setting: in the case of `O=C(CCCN1CCC(O)(c2ccc(Cl)cc2)CC1)c1ccc(F)cc1` it was 1.12; in that of `CCCOc1cccc(CN2CCCCC2c2cccnc2)c1` (configuration not stated), 0.13; in that of `COc1ccc(-c2coc3cc(O)cc(O)c3c2=O)cc1`, -0.996.
For `CN(C)CCCN1c2ccccc2CCc2ccccc21`, the z-score is -0.894.
Same read-out and setting: in the case of `Cc1cccc(OCC(=O)NCC(=O)n2nc(C)cc2C)c1` it was -0.336; in that of `COCCN(Cc1ccccc1)P(=O)(O)c1ccccc1OCC(=O)O`, 1.19; in that of `Oc1oc(-c2ccccc2)nc1C=NCc1ccncc1`, 0.0106.
Same read-out and setting: in the case of `CCC1=Nc2ccccc2NC2=C1C(=O)CCC2` it was -1.25; in that of `CC[C@]1(O)C[C@@H]2CN(CCc3c([nH]c4ccccc34)[C@@](C(=O)OC)(c3cc4c(cc3OC)N(C)[C@H]3[C@@](O)(C(=O)OC)[C@H](OC(C)=O)[C@]5(CC)C=CCN6CC[C@]43[C@@H]65)C2)C1`, -0.32.
On the same count and under the same terms, under `NC(N)=Nc1nc(CSCC/C(N)=N/S(N)(=O)=O)cs1` stands -1.28.
In the case of `CC(=O)O[C@@]12CO[C@@H]1C[C@H](O)[C@@]1(C)C(=O)[C@H](O)C3=C(C)[C@@H](OC(=O)[C@H](O)[C@@H](NC(=O)OC(C)(C)C)c4ccccc4)C[C@](O)([C@@H](OC(=O)c4ccccc4)[C@H]21)C3(C)C`, the z-score was -1.36.
Still for that read-out and setting: under `CC(=O)Oc1oc(-c2ccccc2)nc1/C=N/c1ccccn1` stands -0.443; under `COc1ccc(OC)c(N=C(C)C2=C(O)COC2=O)c1`, -1.31.
On the same count and under the same terms, under `CC[C@H]1CN2CCc3cc(OC)c(OC)cc3[C@@H]2C[C@@H]1C[C@H]1NCCc2cc(OC)c(OC)cc21` stands 0.501.
The same measure, in the same setting: in the case of `COc1ccc(OCC(=O)OCCN(C)C)cc1` it was -1.95; in that of `COc1cccc(C(=O)OCCN(C)C(C)(C)C)c1`, 0.369; in that of `Cc1nnc(NS(=O)(=O)c2ccc(N)cc2)s1`, 0.0804.
In turn, `COc1ccc([C@@H]2Sc3ccccc3N(CCN(C)C)C(=O)[C@@H]2OC(C)=O)cc1` had a z-score of 0.794.
In turn, `O=C(CCN1CCCC1Cc1ccccc1)c1ccc2c(c1)OCCO2` (configuration not stated) registered a z-score of -1.44.
On to `Fc1ccc(C(c2ccc(F)cc2)N2CCN(C/C=C/c3ccccc3)CC2)cc1`, for which the z-score was -0.381.
On the same count and under the same terms, in the case of `COc1ccc[nH]c1=O` it was -0.586; in that of `CCC(=O)Oc1oc(-c2ccccc2)nc1C=Nc1ccccc1OC`, 0.687; in that of `O=C(O)c1ccc(COCC(F)(F)C(F)F)o1`, -0.0306.
On the same count and under the same terms, in the case of `Cc1nc2sc(C)c(C)c2c(=O)o1` it was -0.563; in that of `CC1(C)S[C@@H]2[C@H](NC(=O)[C@H](N)c3ccccc3)C(=O)N2[C@H]1C(=O)O`, -0.832; in that of `O=P(Cc1nnco1)(c1ccccc1)c1ccccc1`, 0.578.
The same measure, in the same setting: under `Nc1nc2c(ncn2COCCO)c(=O)[nH]1` stands -1.3; under `c1ccc2c(c1)nc(CN1CCOCC1)n1c3ccccc3nc21`, -0.838.
For `CCC(NC(=O)Nc1nnc(C(F)(F)F)s1)(C(F)(F)F)C(F)(F)F`, the z-score was 0.851.
Turning to `CCOC(=O)C(Oc1ccc(=O)[nH]n1)C(C)=O` (configuration not stated), the z-score is -0.778.
Still for that read-out and setting: in the case of `CC1=NS(=O)(=O)c2cc(Cl)ccc2N1` it was 0.557; in that of `CCCCOc1ccccc1P(=O)(O)CP(=O)(c1ccccc1)c1ccccc1`, -0.204; in that of `COc1cccc(C(=O)NCC(=O)n2nc(C)cc2C)c1`, 0.974.

Source of the values: PubChem BioAssay.
